{"source": "PubChem BioAssay (NCI)", "note": "Compounds without any hit were thinned out: in the full panel of roughly 79,000, 15% have a hit. Values without a mark were called inactive. The source made the active and inactive calls. Cut-off read from the data, not from the text of the source: active = growth inhibition above about 70%; inactive = the rest.", "data": [{"test": "NCI Yeast Anticancer Drug Screen. Data for the rad50 strain (AID 155);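 note: 0% = growth of vehicle-only cultures of the same strain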", "settings": "S. cerevisiae rad50 strain growth inhibition; at 50.0 µM; stronger effect = higher value", "procedure": "Growth inhibition of yeast strains with defined genetic alterations is measured as a screen for potential anti-cancer activity. Selected strains with alterations in DNA damage repair or cell cycle control were exposed to compounds and growth inhibition was measured relative to vehicle treated controls. The strain used in this assay is rad50", "values": [{"smiles": "O=C(CC(=O)N1N=C(n2ccc3ccccc32)CC1c1ccccc1)Nc1ccccc1Cl", "note": "(stereo not given)", "growth inhibition": "-13.6%"}, {"smiles": "COC1CCCC2CC3=C(CCCC3)OC21", "note": "(stereo not given)", "growth inhibition": "-6.45%"}, {"smiles": "N#CCCOCC(COCCC#N)(COCCC#N)COCCC#N", "growth inhibition": "-11.9%"}, {"smiles": "CCN(CC)CCCC(C)Nc1ccnc2ccc3nn(C)nc3c12", "note": "(stereo not given)", "growth inhibition": "-11.6%"}, {"smiles": "NC(=O)c1ccc(Cl)cc1C(N)=O", "growth inhibition": "-6.55%"}, {"smiles": "Cc1ccc(C2[C@H]3C(=O)N(c4ccc(Cc5ccc(N6C(=O)[C@@H]7ON(c8ccccc8)C(c8ccc(C)cc8)[C@@H]7C6=O)cc5)cc4)C(=O)[C@H]3ON2c2ccccc2)cc1", "note": "(stereo not given in full)", "growth inhibition": "-23.9%"}, {"smiles": "COc1ccc(/C=C2\\N=C(c3ccccc3)N(Nc3nnc(NN4C(=O)/C(=C/c5ccc(OC)cc5)N=C4c4ccccc4)c4ccccc34)C2=O)cc1", "growth inhibition": "-9.4%"}, {"smiles": "NC(CCC(=O)NC1(C(=O)O)C2CC3CC(C2)CC1C3)C(=O)O", "note": "(stereo not given)", "growth inhibition": "6%"}, {"smiles": "C=CC1(c2ccc3ccccc3c2)OCC(CC)(CC)CO1", "growth inhibition": "-18.1%"}, {"smiles": "CN(C)CCOc1cccc(OCCN(C)C)n1", "growth inhibition": "10.7%"}, {"smiles": "CC1SC2(C(=O)Nc3ccccc32)N(c2ccc(Cl)cc2)C1=O", "note": "(stereo not given)", "growth inhibition": "21.6%"}, {"smiles": "CC(=O)Oc1ccc(OC(C)=O)c2cc3ccccc3cc12", "growth inhibition": "-28.1%"}, {"smiles": "CC1(C)OC2OC(C(O)COC(=O)c3ccccc3)C(Cl)C2O1", "note": "(stereo not given)", "growth inhibition": "26.6%"}, {"smiles": "COC(=O)c1c(O)ccc(O)c1C(=O)OC", "growth inhibition": "-15.7%"}, {"smiles": "Nc1cccc2c1C(=O)c1cccc(Nc3ccc4c(c3)C(=O)c3ccccc3C4=O)c1C2=O", "growth inhibition": "-2.95%"}, {"smiles": "COC(=O)Cc1ccc2c(c1)Sc1ccc(CC(=O)OC)cc1N2C", "growth inhibition": "-4.75%"}, {"smiles": "COc1cc(CCl)c(OC)cc1Cl", "growth inhibition": "8.6%"}, {"smiles": "CCC(CC)c1ccc2ccccc2c1", "growth inhibition": "-22.2%"}, {"smiles": "Cc1ccc(N2C(=O)/C(=C/c3ccc(N(CCC#N)CCC#N)cc3C)N=C2c2cc([N+](=O)[O-])ccc2Cl)cc1", "growth inhibition": "8.85%"}, {"smiles": "COC1(c2ccccc2)N=C(c2ccc([N+](=O)[O-])cc2)OC1(C)C", "note": "(stereo not given)", "growth inhibition": "4%"}, {"smiles": "COC1C=CC2OC(c3ccccc3)OCC2O1", "note": "(stereo not given)", "growth inhibition": "-16.2%"}, {"smiles": "COc1ccc2cc1Oc1ccc(cc1)CC1=NCCc3cc(OC)c(OC)c(c31)Oc1cc3c(cc1OC)CCN(C)C3C2", "note": "(stereo not given)", "growth inhibition": "-8.75%"}, {"smiles": "COC(=O)c1ccccc1C1CN=NC12Cc1cccc(C)c1C2=O", "note": "(stereo not given)", "growth inhibition": "26.6%"}, {"smiles": "COC(OC)(c1ccccc1)c1ccccc1", "growth inhibition": "-33%"}, {"smiles": "CC(=O)Nc1ccc(/C=N/NC(N)=O)cc1", "growth inhibition": "16.4%"}, {"smiles": "COC/N=C(\\NC#N)NCOC", "growth inhibition": "20.5%"}, {"smiles": "CC1=[N+]([O-])C2(CCCC2)N(O)C1(C)C", "growth inhibition": "-13.8%"}, {"smiles": "COc1ccc(C=O)c(C(=O)O)c1OC", "growth inhibition": "-7.7%"}, {"smiles": "Cc1ccc(S(=O)(=O)N2CCCCC2)cc1", "growth inhibition": "-11.8%"}, {"smiles": "Clc1ccc(N=Nc2ccccc2)cc1", "growth inhibition": "-2.45%"}, {"smiles": "O=C(NSNc1ccccc1)c1ccccc1", "growth inhibition": "0.8%"}, {"smiles": "COC1=NCc2ccccc2-c2ccccc21", "growth inhibition": "-16.1%"}, {"smiles": "Cc1ccc(-c2cc(-c3ccco3)nc(N)n2)o1", "growth inhibition": "-23.9%"}, {"smiles": "NCCNC(=O)c1ccccc1", "growth inhibition": "-6.5%"}, {"smiles": "COC(=O)c1nc(N)nc(C(=O)OC)c1C(=O)c1c(C)[nH]c2ccccc12", "growth inhibition": "-9.85%"}, {"smiles": "CN(C)c1ccc(/C=c2\\[nH]c(=O)/c(=C\\c3ccc(N(C)C)cc3)[nH]c2=O)cc1", "growth inhibition": "4.3%"}, {"smiles": "O=C(CC(O)(C(F)(F)Cl)C(F)(F)Cl)c1cccc([N+](=O)[O-])c1", "growth inhibition": "77.5% (active)"}, {"smiles": "CCc1cc(Cl)c(O)c(Cl)c1", "growth inhibition": "4.2%"}, {"smiles": "O=C(NCCCl)NCc1cccc2c1CCCC2", "growth inhibition": "-12.5%"}, {"smiles": "OCCN(CCO)c1nc(N(CCO)CCO)nc(N(CCO)CCO)n1", "growth inhibition": "19.8%"}]}]}
